# Assay results from PubChem BioAssay AID720518 (National Center for Advancing Translational Sciences (NCATS), 2013).
# Inconclusive results are not listed. The source made the active and inactive calls. Calls come from the whole dose curve.
# Assay: qHTS for Inhibitors of Cell Surface uPA Generation: Wild-type Protective Antigen (WT-PrAg) Counterscreen for Cherry-picked Compounds; for activity (protection): 0% is about no effect
# Details: cells, WT protective antigen toxicity counterscreen; series mostly up to 115 µM; activity (protection): at the top concentration
# Potency is the fitted concentration of half-maximal effect.
SMILES,activity (protection),Potency
CC(=O)c1cccc(NC(=O)N2C3CCC2CC(O)(c2cccnc2)C3)c1 (centres undefined),2.27% (inactive),–
COc1ccccc1CCNC(=O)C(=O)NCC1OCCN1S(=O)(=O)c1ccc(OC)c(OC)c1 (centres undefined),-0.951% (inactive),–
CCC(NC(=S)NCc1ccc(F)cc1)c1ccccc1 (centres undefined),0.549% (inactive),–
O=C(COC(=O)/C=C/c1cccc(F)c1)Nc1ccccc1,-0.363% (inactive),–
COc1ccccc1NNC(=O)C(O)(c1ccccc1OC)c1ccccc1OC,1.06% (inactive),–
NC(=O)CC[C@H](NC(=O)c1ccc(F)cc1)C(=O)OCC(=O)Nc1c(F)c(F)c(F)c(F)c1F,-0.726% (inactive),–
CC(=O)n1cc(/C=N/NC(=O)c2ccc([N+](=O)[O-])cc2)c2ccccc21,-1.78% (inactive),–
Nc1nc2ccc(Br)cc2o1,-1.4% (inactive),–
COc1cc(/C=N/NC(=O)c2ccncc2)ccc1O,1.44% (inactive),–
CCOc1ccc(Cl)cc1/C=N/NC(=O)c1ccccc1,-0.125% (inactive),–
CCN(CC)CCCn1c2c(c(SCC(=O)Nc3cccc4ccccc34)nc1=O)CCC2,-1.93% (inactive),–
COc1cc(NC(=S)NCCc2ccc(S(N)(=O)=O)cc2)c(OC)cc1Cl,7.74% (inactive),–
CC(=O)c1ccc(OCCCCOc2ccc(C(C)=O)cc2)cc1,-0.376% (inactive),–
Cc1ccc(S(=O)(=O)NNC(=O)c2ccc(F)cc2)cc1,0.393% (inactive),–
COc1cc(CNCc2ccc3c(c2)OCO3)c([N+](=O)[O-])cc1OC,0.0004% (inactive),–
Oc1ccc(/C=N/Nc2cccc(Cl)n2)c(O)c1,-2.29% (inactive),–
O=[N+]([O-])c1ccc(C[n+]2cccc(O)c2)cc1,-1.12% (inactive),–
COc1ccc(-n2ncc3c(=O)n(CC(=O)NC(C)C)cnc32)cc1,-0.469% (inactive),–
CCCCn1c(N)c(N(CCC(C)C)C(=O)c2sc3nc4n(c(=O)c3c2C)CCC4)c(=O)[nH]c1=O,4.42% (inactive),–
CC(=O)c1ccc(N2CCN(C(=S)NCc3ccco3)CC2)cc1,-1.46% (inactive),–

SMILES,activity (protection),Potency
COc1ccc(CC(=O)NNS(=O)(=O)c2ccccc2[N+](=O)[O-])cc1OC,-0.806% (inactive),–
C#CCOCCOCCOCCNc1nc(N2CCOCC2)nc(N2CCN(C(=O)[C@H](CCC(=O)O)n3cc([C@@H](N)CCCCN)nn3)CC2)n1,-0.0828% (inactive),–
CCOC(=O)C1(CC2CCCCO2)CCN(Cc2nccn2-c2cccc(C)c2)CC1 (centres undefined),-2.03% (inactive),–
CC(=O)c1c(C)n(-c2ccccc2Br)c2ccc(O)cc12,-2.39% (inactive),–
O=C(Cc1ccccc1)Nc1ccc(NC(=O)c2ccccc2)c(Cl)c1,-1.13% (inactive),–
O=C(O)c1cc(N=Nc2c(O)[nH]c3ccc([N+](=O)[O-])cc23)ccc1Cl,-1.2% (inactive),–
COC(=O)c1c(NC(=O)c2c(OC)cccc2OC)sc2c1C(C(=O)OC)CC2 (centres undefined),–,46.5 µM (active)
COc1ccc(C(=O)NCC(=O)N/N=C/c2c(C)[nH]c3ccccc23)cc1,0.57% (inactive),–
Cc1ccc(CN2CCN(Cc3cc4ccccc4o3)CC2CCO)cc1 (centres undefined),-0.17% (inactive),–
O=C(CNC(=O)c1ccc(Br)o1)NNC(=O)c1ccccc1,-0.857% (inactive),–
CCOc1ncccc1C(=O)NCc1ccccc1Cl,1.05% (inactive),–
O=C(NC(=O)c1ccccc1)Nc1cccc(S(=O)(=O)N2CCCCC2)c1,-0.591% (inactive),–
COc1ccc(NS(=O)(=O)c2c(C)n(C)c(=O)n(C)c2=O)cc1OC,-1.24% (inactive),–
O=C(CCCOc1ccc(Cl)cc1Cl)NCc1ccncc1,0.418% (inactive),–
O=C(O)CCCC(=O)NCCCCc1ccccc1,-0.427% (inactive),–
Cc1nn(C)c(C)c1S(=O)(=O)N1CCC(C(=O)NC2CCCCCC2)CC1,-0.489% (inactive),–
COc1cc(CNCCc2ccccc2)cc(Br)c1OCC(=O)Nc1ccccc1C,-1.07% (inactive),–
CC(C)NC(=O)CN1CCC(c2nc3ccccc3[nH]2)CC1,-0.544% (inactive),–
CCOC(=O)c1c(C)oc2ccc(OC(=O)COc3c(F)c(F)c(F)c(F)c3F)cc12,-0.307% (inactive),–
